Test results: PubChem BioAssay (NCI)
Compounds without any hit were thinned out: in the full panel of roughly 79,000, 15% have a hit. A number with no mark means an inactive call. Rule as the data show it: active = growth inhibition above about 70%; inactive = the rest.

Assay: NCI Yeast Anticancer Drug Screen. Data for the rad50 strain (AID 155);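 also: 0% = growth of vehicle-only cultures of the same strain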
Conditions: S. cerevisiae rad50 strain growth inhibition; at 50.0 µM; stronger effect = higher value
Description: Growth inhibition of yeast strains with defined genetic alterations is measured as a screen for potential anti-cancer activity. Selected strains with alterations in DNA damage repair or cell cycle control were exposed to compounds and growth inhibition was measured relative to vehicle treated controls. The strain used in this assay is rad50

Q: For `CC1(C=O)CCCC2(C)[C@@H]1CCC13CC(CO)C(CC[C@H]12)C3` (stereo not given in full), which growth inhibition is on record?
A: Its growth inhibition is 19.4%.

Q: With `Cc1c(C(CC(=O)c2ccccc2)C(=O)O)c2ccccc2n1C` (stereo not given) as the compound, how does the growth inhibition read?
A: Its growth inhibition is 2.05%.

Q: Which growth inhibition does the source give for `Brc1cccc(C2ON=C(c3ccccc3)N2C23CC4CC(CC(C4)C2)C3)c1` (stereo not given) here?
A: The growth inhibition was 2.2%.

Q: For `CC(C)NC(=O)OCc1c(COC(=O)NC(C)C)c(S(C)(=O)=O)n2c1CCC2`, which growth inhibition is on record?
A: Its growth inhibition is 3.65%.

Q: Which growth inhibition does the source give for `CCCCCCC(C#N)(CCN(C)C)c1ccccc1` (stereo not given) here?
A: Its growth inhibition is 15.4%.

Q: Which growth inhibition does the source give for `CCCCOCCOC(=O)c1ccccc1C(=O)OCCOCCCC` here?
A: The growth inhibition was -5.75%.

Q: With `O=S(=O)(O)C(O)c1ccncc1` (stereo not given) as the compound, how does the growth inhibition read?
A: The growth inhibition was -38.2%.

Q: For `CCOC(=O)C12CCC(=O)CC1(O)CCC1(C2)OCCCO1` (stereo not given), which growth inhibition is on record?
A: Its growth inhibition is 10.1%.

Q: Which growth inhibition does the source give for `Cc1ccc(S(=O)OC2C3CC4CC(C3)CC2C4)cc1` (stereo not given) here?
A: Its growth inhibition is 6.65%.

Q: With `Nc1cccc(N2N=C(C(=O)O)CC2=O)c1` as the compound, how does the growth inhibition read?
A: The growth inhibition was -7%.

Q: For `c1ccc(CSc2nn[nH]n2)cc1`, which growth inhibition is on record?
A: Its growth inhibition is -5.3%.

Q: For `ClC(Cl)=C(c1ccccc1)c1ccccc1`, which growth inhibition is on record?
A: The growth inhibition was 30.2%.

Q: Which growth inhibition does the source give for `CN(C)C(=N)N=C(N)N` here?
A: Its growth inhibition is -23.2%.

Q: For `COC1(OC)C2(Cl)CC(C(=O)O)C1(Cl)C(Cl)=C2Cl` (stereo not given), which growth inhibition is on record?
A: The growth inhibition was 7.55%.

Q: With `CCO/C=C1/C(=O)N(C)c2c1c(=O)n(C)c(=O)n2C` as the compound, how does the growth inhibition read?
A: The growth inhibition was -46.9%.

Q: For `O=[N+]([O-])c1ccc(N/N=C/C2CCCCCC2)c([N+](=O)[O-])c1`, which growth inhibition is on record?
A: Its growth inhibition is 11.4%.

Q: Which growth inhibition does the source give for `Cn1c(N(CCO)CCO)cnc1[N+](=O)[O-]` here?
A: Its growth inhibition is 11.7%.

Q: Which growth inhibition does the source give for `NC(=O)Nc1ccc2ccccc2c1` here?
A: The growth inhibition was 8.8%.

Q: With `Cc1ccc([N+](=O)[O-])cc1NC(=O)Oc1cc(=O)oc2ccccc12` as the compound, how does the growth inhibition read?
A: The growth inhibition was 3.2%.

Q: Which growth inhibition does the source give for `CCCOC(C)OCCC#CCC(C)OC(=O)CC(Cl)(Cl)Cl` (stereo not given) here?
A: The growth inhibition was -13.8%.

Q: With `CC(NC(=O)CCl)c1ccccc1` (stereo not given) as the compound, how does the growth inhibition read?
A: The growth inhibition was 23.7%.

Q: Which growth inhibition does the source give for `Cc1c(O)nc(N)[nH]c1=O` here?
A: The growth inhibition was 2.65%.

Q: With `O=C(Nc1cccc([N+](=O)[O-])c1)OCC#CCOC(=O)Nc1cccc([N+](=O)[O-])c1` as the compound, how does the growth inhibition read?
A: The growth inhibition was 3.8%.

Q: With `Cc1c(Cl)ccc2c1NC(=O)C2(O)CC(=O)c1ccc(Cl)cc1Cl` (stereo not given) as the compound, how does the growth inhibition read?
A: Its growth inhibition is 34.4%.

Q: For `CCCCn1nnnc1N`, which growth inhibition is on record?
A: Its growth inhibition is 3.45%.

Q: With `Cc1cc2c(=O)c3ccccc3[nH]c2c(C(=O)O)c1C` as the compound, how does the growth inhibition read?
A: The growth inhibition was 5.35%.

Q: With `CC(C)(C)c1ccc(N)cc1` as the compound, how does the growth inhibition read?
A: Its growth inhibition is -37.7%.

Q: With `NCC1CCCCO1` (stereo not given) as the compound, how does the growth inhibition read?
A: The growth inhibition was 7%.

Q: Which growth inhibition does the source give for `CC(C)(C)[Si](C)(C)OCC1OC(n2cnc3c(N)ncnc32)C(O)C1O` (stereo not given) here?
A: The growth inhibition was -12.4%.

Q: Which growth inhibition does the source give for `Cc1ccc(Cl)cc1NC(=O)C(Br)C(Br)c1ccccc1` (stereo not given) here?
A: Its growth inhibition is 20.6%.

Q: For `O=[N+]([O-])c1cccc(N=Cc2ccccc2)c1`, which growth inhibition is on record?
A: Its growth inhibition is 7.25%.

Q: With `CC(C)c1ccc(/C=N\N(C)C)cc1` as the compound, how does the growth inhibition read?
A: The growth inhibition was 2.3%.

Q: Which growth inhibition does the source give for `O=[N+]([O-])c1cc2ccccc2nc1-c1ccccc1` here?
A: Its growth inhibition is 15.6%.

Q: With `O=C(O)C1CSC(c2ccccc2O)N1` (stereo not given) as the compound, how does the growth inhibition read?
A: Its growth inhibition is -17.6%.

Q: With `CC(C)C(C)(O)CO` (stereo not given) as the compound, how does the growth inhibition read?
A: Its growth inhibition is -21.9%.

Q: With `CC(=O)NCC(OC(C)=O)c1ccc2c(c1)[nH]c1ccccc12` (stereo not given) as the compound, how does the growth inhibition read?
A: Its growth inhibition is 17.1%.

Q: For `CC(C)N(CSc1ccc([N+](=O)[O-])cc1)CSc1ccc([N+](=O)[O-])cc1`, which growth inhibition is on record?
A: The growth inhibition was 12.3%.

Q: With `Cc1ccc(SC(C)/C=C/NNC2=NC(c3ccccc3)C(c3ccccc3)=NN2)cc1` (stereo not given) as the compound, how does the growth inhibition read?
A: Its growth inhibition is 35.2%.

Q: Which growth inhibition does the source give for `Oc1ccccc1CN1CCOCC1` (tested in a mixture with another compound) here?
A: The growth inhibition was -2.7%.

Q: With `CC(=O)NC(c1ccccc1)(c1ccccc1)c1ccccc1` as the compound, how does the growth inhibition read?
A: Its growth inhibition is 12.1%.
